# Assay results reported in PubChem BioAssay (NCI).
# About 83,000 compounds went through this panel and 20% of them were active in at least one assay; those are over-represented in the sample as a whole.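 In brief: 96-well plates, 48 h treatment, single concentration, percent growth endpoint.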 Activity calls are given as the source filed them.
# Test system: SK-OV-3 ovarian
# Assay: NCI-60 one-dose screen, 48 h (100 = growth as untreated, 0 = no growth, -100 = all killed)
# Conditions: 10 µM unless noted
# Experimental: Growth inhibition of the SK-OV-3 human tumor cell line is measured as a screen for anti-cancer activity. Cells are grown in 96 well plates and exposed to the test compound for 48 hours. Compounds are tested at a single concentration, which is 10^-5 M for most compounds. The reported endpoint is percent growth (GI% or GIPRCNT), where numbers from 0 - 100% represent growth inhibition, and numbers from -100% - 0 represent cell death. For example, a value of 40 represents 60% growth inhibition. A value of 0 means no net growth occurred over the course of the experiment. A value of -40 indicates 40% of cells at the beginning of the experiment died by the end of the experiment. A value of -100 means all cells are dead at the end of the experiment.
# NCI-60 Human Tumor Cell Lines Screen was performed using the standard one-dose NCI protocol, which is described in more detail at https://dtp.cancer.gov/discovery_development/nci-60/default.htm.
# Compounds with GIPRCNT values below 10 were considered active. Activity score was based on GIPRCNT using the following formula: […]
# Score is 0 for GIPRCNT values of 100 or above, 50 for GIPRCNT values of 0, and 100 for GIPRCNT values of -100.
row,Structure (SMILES),growth
1,Nc1cc(-c2c[nH]c3ccc(Cl)cc23)nc2cc(-c3c[nH]c4ccc(Cl)cc34)nn12,119% (inactive)
2,CCCSc1nc(Nc2ccc(/C(C)=N\NC(N)=S)cc2)c(C#N)c(-c2ccc(OC)cc2)n1,97.3% (inactive)
3,Oc1c(Cl)cc(Cl)c2ccc(CN3CCCCC3)nc12,62.1% (inactive)
4,Fc1ccc(-c2cc3nc(C(Cl)Cl)nc(-c4ccc(Cl)cc4)n3n2)cc1,-16.6% (active)
5,COc1cc(/C=C/C(=O)c2ccccc2)ccc1Oc1nc(NCCO)nc(N2CCOCC2)n1,99.3% (inactive)
6,COc1ccc(C(=O)/C=C/c2ccc(OCc3ccc(Cl)cc3)c(OC)c2)cc1OC,82.9% (inactive)
7,OC1CCc2c(-c3ccc4ncnc(N5CCc6cc(F)c(Cl)cc65)c4c3)cncc21 (stereo not given),58.1% (inactive)
8,C=C1CC[C@H]2[C@@](C)(CCC3OC(c4ccc(OCc5cn(C6CC(OC(C)=O)C(OC(C)=O)C(COC(C)=O)O6)nn5)cc4)OC[C@]32C)[C@@H]1/C=C/C1=CCOC1=O (stereo not given in full),103% (inactive)
9,CCOC(=O)c1c(Nc2ccccc2)nn2c(-c3ccco3)c(C#N)cnc12,109% (inactive)
10,O=C(CSc1nnc(-c2ccc3nc(-c4ccc(Cl)cc4)[nH]c3c2)o1)Nc1ccc(C(=O)/C=C/c2ccc(Cl)cc2)cc1,110% (inactive)
11,Cc1cc(C(NC(=O)CCCCCNc2cccc3c2C(=O)N(C2CCC(=O)NC2=O)C3=O)c2cccnc2)c(O)c2ncccc12 (stereo not given),25.4% (inactive)
12,CCN1CCN(S(=O)(=O)c2oc(-c3ccc(Cl)cc3)nc2C#N)CC1,129% (inactive)
13,Clc1ccc2c(NCCCn3ccnc3)c3oc4ccc(Cl)cc4c3nc2c1,83.4% (inactive)
14,N#Cc1nc(-c2ccccc2)oc1S(=O)(=O)N1CCN(CCc2ccccn2)CC1,137% (inactive)
15,c1ccc(CNc2ncnc3ccc(-c4cnc5[nH]ncc5c4)cc23)cc1,72.1% (inactive)
16,Cn1cc(-c2cc(N)n3nc(-c4cn(C)c5ccc(Cl)cc45)cc3n2)c2cc(Cl)ccc21,123% (inactive)
17,COc1ccc(-c2csc(N/N=C/c3c(-c4ccc(S(C)(=O)=O)cc4)nc4ccccn34)n2)cc1,136% (inactive)
18,Cc1ccc(/C=C/c2nn3c(-c4ccco4)nnc3s2)cc1C,116% (inactive)
19,COc1cccc(-c2nn(-c3ccccc3)cc2-c2ccnc(N3CCN(C(=O)c4ccccc4)CC3)c2)c1,118% (inactive)
20,CCCCN1C(=O)/C(=c2\sc3n(c2=O)C2C(NN=3)N(CC)C(=O)N2CC)c2cc(Cl)ccc21 (stereo not given),106% (inactive)

row,Structure (SMILES),growth
1,N#Cc1nc(-c2ccccc2)oc1S(=O)(=O)N1CCCCC1,132% (inactive)
2,O=C1Nc2cc(Cl)ccc2/C1=C\c1ccc(OCc2ccc(Br)cc2F)cc1,-36.9% (active)
3,Cn1ccnc1C(=O)/C=C/c1ccc(NC(=O)Nc2ccc(F)cc2)cc1,52.8% (inactive)
4,CC(=O)Oc1ccccc1C(=O)Nc1ccc(C(=O)/C=C/c2cccs2)cc1,132% (inactive)
5,O=C(c1ccc(O)cc1)C1[C@H](c2ccc(Cl)cc2)[C@@H](c2ccccc2)NC12C(=O)Nc1ccc(Cl)cc12 (stereo not given in full),94.6% (inactive)
6,O=C(CCN1C(=O)/C(=C/c2ccccc2F)SC1=S)N1CCOCC1,135% (inactive)
7,C=CCn1c(SCC(=O)c2ccccc2)nnc1-c1c[nH]c2ccccc12,120% (inactive)
8,Clc1ccc(-c2cn3cc(Cc4ccc(Cl)c(Cl)c4)sc3n2)cc1,106% (inactive)
9,CNC(=O)c1cc(-c2ccc(NC(=O)Nc3ccc(N4CCOCC4)c(C(F)(F)F)c3)cc2)nc2cccnc12,93.4% (inactive)
10,O=C(CSc1nccc(=O)[nH]1)Nc1ccc(-c2nc3ccccc3[nH]2)cc1,103% (inactive)
11,O=C(CSc1nc2sc3c(c2c(=O)n1-c1ccc(Cl)cc1)CCCC3)NNC(=O)Nc1cccc(C(F)(F)F)c1,62.1% (inactive)
12,Cn1cc(-c2cc(N)n3nc(-c4cn(C)c5ccc(Br)cc45)cc3n2)c2cc(Br)ccc21,110% (inactive)
13,N/C(=N\c1nc2c(Br)cccc2s1)C(Br)Br,53% (inactive)
14,COc1cccc(OC)c1-c1nnn(C)c1C(=S)N1CCN(c2ccc([N+](=O)[O-])cc2Cl)CC1,110% (inactive)
15,COc1ccc(-c2cc(C(=O)N=Nc3c(O)[nH]c4ccccc34)c3ccccc3n2)cc1OC,103% (inactive)
16,O=C(CN1CCOCC1)NNc1ncnc2ccccc12,107% (inactive)
17,O=C1Nc2ccccc2Oc2ccc(S(=O)(=O)CC3CO3)cc21 (stereo not given),122% (inactive)
18,COc1ccc(-c2nc3ccc(-c4nnc(SCC(=O)Nc5ccc(C(=O)/C=C/c6ccccc6)cc5)o4)cc3[nH]2)cc1OC,117% (inactive)
19,COc1ccc(/C=N/NC(=O)c2[nH]c3ccc(Br)cc3c2-c2ccccc2)s1,25.7% (inactive)
20,CN1CCN(Cc2ccc(NC(=O)c3cncc(C#Cc4cnc5[nH]ncc5c4)c3)cc2C(F)(F)F)CC1,2.28% (active)
